Screens deposited in PubChem BioAssay by several laboratories.
MEX-5 binding = C. elegans MEX-5 TCR-2 RNA binding activity; MEX-5/FITC-TCR2 RNA binding, fluorescence polarization; hits give low values; activity score (negative = inhibition of binding), % at 10 µM; actives 0.38% (n = 300,000);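 active = inhibition past about -25% in most replicates, and total fluorescence under double the plate's negative control median, limit read from the data; inconclusive = replicates evenly split on the limit, or fluorescence at least double controls; inactive = too little inhibition in most replicates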
Target sequence (Q9XUB2 whole entry, looked up): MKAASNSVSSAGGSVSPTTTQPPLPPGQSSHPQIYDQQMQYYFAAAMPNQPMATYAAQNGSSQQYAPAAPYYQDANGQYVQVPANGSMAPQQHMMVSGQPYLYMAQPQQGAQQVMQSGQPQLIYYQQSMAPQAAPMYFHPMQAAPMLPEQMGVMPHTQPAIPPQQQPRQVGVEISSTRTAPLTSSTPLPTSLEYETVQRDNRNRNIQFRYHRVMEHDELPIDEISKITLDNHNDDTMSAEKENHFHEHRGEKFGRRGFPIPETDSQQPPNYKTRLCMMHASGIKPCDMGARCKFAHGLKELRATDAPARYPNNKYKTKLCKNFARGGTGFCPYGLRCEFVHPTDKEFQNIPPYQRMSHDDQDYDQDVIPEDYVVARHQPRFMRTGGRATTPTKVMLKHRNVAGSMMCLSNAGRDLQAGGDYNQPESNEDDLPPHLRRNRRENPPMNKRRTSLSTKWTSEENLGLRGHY
GLD-1 RNA inh = GLD-1-TGE RNA interaction inhibition (C. elegans). purified GLD-1 + fluorescein TGE RNA, fluorescence polarization. actives 0.44% (n = 320,000). inhibition, % at 5.96 µM. Q17339. AID 2280;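 active = percent inhibition above a per-plate cutoff, the plate mean of test compounds plus 3 SD, cut at about 30% in these data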
eLon inh = inhibitors of E. coli Lon protease; inhibition, % at 7.94 µM; AID 602123; actives 0.42% (n = 360,000); purified E. coli Lon protease, fluorescence polarization; in the data active = inhibition above about 13%, passing the limit was not always enough
MCL1 BIM primary = inhibitors of human MCL1 binding to BIM-BH3 peptide. Q07820. GST-MCL1 / FITC-Bim-BH3 fluorescence polarization. inhibition, % at 10.9 µM. actives 0.68% (n = 320,000);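 active = inhibition above the mean inhibition of all tested compounds plus 3 SD, set per campaign, cut at about 40% in these data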;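 note: higher means more loss of mP so more displacement of Bim peptide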
Bcl-xL primary = Bcl-xL (human) inhibition; Q07817; GST-Bcl-xL / FITC-Bim BH3 peptide fluorescence polarization; inhibition, % at 10.9 µM; actives 0.7% (n = 320,000);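 active = inhibition above the mean of all tested compounds plus 3 SD, cutoff set per campaign, cut at about 30% in these data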;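 note: inhibitors lower millipolarization by displacing the labeled peptide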
Of the large screens only hits and unclear results are named; the others gave an inactive call. Shown are actives, neighbours in structure and some others; about 1.4% of the full set was active somewhere.

CCOC(=O)N1CCN(C(=O)CSc2nnc3[nH]c(=O)c(C)c(C)n23)CC1	none
CCn1nc(C(=O)Nc2ccc(S(=O)(=O)Nc3ncccn3)cc2)c2ccccc2c1=O	none
C=CC1=C2C=C(C3CC3)N(CCCN(CC)CC)C=C2C(=O)C(C)(OC(=O)c2ccco2)C1=O (configuration not stated)	Bcl-xL primary 41
CCn1ccc(C(=O)Nc2ncc(C)s2)n1	none
CCCCCN1C=CC=C/C1=C\C=C(C#N)C#N	MEX-5 binding -37
CCN(CC)CCCNc1cc(C(F)(F)F)c(C#N)c2nc3ccccc3n12	MCL1 BIM primary 41.6, Bcl-xL primary 37.5
Cc1cccc(NS(=O)(=O)c2cc(C(=O)N3CCOCC3)ccc2Cl)c1	none
CCC(=O)Nc1ccc(Nc2nc(C)c([N+](=O)[O-])c(Nc3ccc(NC(=O)CC)cc3)n2)cc1	none
Cc1cc(C(=O)OCC(=O)Nc2c(Cl)cccc2C(F)(F)F)c(C)o1	Bcl-xL primary 46
CC1(C)CC(=O)C2=C(C1)Nc1ccccc1NC2c1cccs1 (configuration not stated)	none
COCCn1nnnc1CN(Cc1cc2cc(OC)c(OC)cc2[nH]c1=O)C1CCCC1	MCL1 BIM primary 41, Bcl-xL primary 34
O=C(Nc1ccccc1Cl)c1cc(C2CCCN(C(=O)OCCF)C2)on1 (configuration not stated)	none (no result: MEX-5 binding, GLD-1 RNA inh, MCL1 BIM primary, Bcl-xL primary)
Cc1cccn2c(=O)c3cc(C(=O)NCc4ccco4)c(=N)n(C4CCCC4)c3nc12	Bcl-xL primary 34
CC1(C)CC(=O)C2=C(C1)OC(N)=C(C#N)C2c1ccc(OC(=O)N2CCOCC2)cc1 (configuration not stated)	none
N#C/C(=C\c1ccccc1[N+](=O)[O-])C(=O)Nc1ccc(S(N)(=O)=O)cc1	Bcl-xL primary 33
Cc1ccc(C(=O)OCC(=O)Nc2ccccc2C(F)(F)F)cc1S(=O)(=O)N1CCCCC1	none (no result: MEX-5 binding, GLD-1 RNA inh, MCL1 BIM primary, Bcl-xL primary)
Cc1ccc(C(=O)NN2C(=O)C3C4c5ccccc5C(c5ccccc54)C3C2=O)cc1 (configuration not stated)	none
Cc1cccc(NC(=O)CSc2nnc(-c3ccco3)c(-c3ccco3)n2)c1	none (no result: MEX-5 binding, GLD-1 RNA inh, MCL1 BIM primary, Bcl-xL primary)
COc1ccc(C(C(=O)NC2CCCC2)N(C(=O)c2ccoc2C)c2cc(C)cc(C)c2)cc1 (configuration not stated)	Bcl-xL primary 52
COc1ccc(/C=C2\SC(=S)N(CCC(=O)NC3CCCC3)C2=O)cc1OC	MEX-5 binding -27
CC(=O)c1cccc(S(=O)(=O)N2CCC(C(=O)N(C)Cc3ccc(Cl)s3)CC2)c1	none (no result: MEX-5 binding)
O=C(N(c1ccccn1)c1ccccn1)C12CC3CC(CC(Cl)(C3)C1)C2	none
Cc1ccc(S(=O)(=O)NCC(=O)Nc2cccnc2)cc1C	none (no result: MEX-5 binding, MCL1 BIM primary, Bcl-xL primary)
CCCS(=O)(=O)NC(=O)C1(C)CCN(C(=O)c2ccccc2F)C1 (configuration not stated)	none (no result: MEX-5 binding, GLD-1 RNA inh, MCL1 BIM primary, Bcl-xL primary)
CC1(OC(=O)c2ccc(Cl)nc2)C(=O)C=C2C=C(c3ccsc3)OC=C2C1=O (configuration not stated)	none (no result: eLon inh)
O=C(N/N=C(\Cc1ncc[nH]1)c1ccccc1)c1cccnc1	none (no result: MEX-5 binding)
O=C(N/C(=C\c1ccco1)C(=O)N1CCCC1)c1ccccc1	MCL1 BIM primary 40.9, Bcl-xL primary 40.5
Cc1cccn2c(=O)c3cc(C(=O)NCC4CCCO4)c(=N)n(C4CCCCC4)c3nc12 (configuration not stated)	none
C=Cc1c(C)c2cc3[nH]c(cc4nc(cc5nc(cc1[nH]2)C(C)=C5CCC(=O)O)C(CCC(=O)O)=C4C)c(C)c3C=C	MEX-5 binding -41.8, MCL1 BIM primary 82.8
Cc1ccc(Cl)cc1NCN1C(=O)c2ccccc2C1=O	none (no result: MEX-5 binding, GLD-1 RNA inh, MCL1 BIM primary, Bcl-xL primary)
COC(=O)C1C(O)C(C)C(O)C(C)(O)/C=C\C=C(/C)C(=O)Nc2c(C)c(OC(C)=O)c3c(c2O)C(=O)C(C)=C2OCOC(=C23)/C(C)=C/C(C)(O)C(O)C(C)C1O (configuration not stated)	Bcl-xL primary 50
COc1ccc(C2NC(=O)N(C)C3=C2C(=O)CC(C)(C)C3)cc1OC (configuration not stated)	none
CCOc1ccc(S(=O)(=O)NCCC(=O)NCC(c2ccco2)N2CCCCC2)cc1 (configuration not stated)	none (no result: MEX-5 binding)
O=[N+]([O-])c1ccc(/C=N/n2c(CO)nc3ccccc32)s1	MEX-5 binding -35
COc1cc(C(c2c(C(=O)O)[nH]c3ccccc23)c2c(C(=O)O)[nH]c3ccccc23)ccc1OCc1ccccc1	MEX-5 binding inconclusive, MCL1 BIM primary 68.1
Cc1ccc(N2C(=O)C3CCC(C)(C2=O)C3(C)C)cc1C (configuration not stated)	Bcl-xL primary 38
O=C(CCc1nc2ccccc2c(=O)[nH]1)N1CCCc2ccccc21	MCL1 BIM primary 43, Bcl-xL primary 51
Cc1ccc(C(=O)/C=C/Nc2cccc(O)c2)cc1	MCL1 BIM primary 40, Bcl-xL primary 40
CCC(C)[C@@H](N)C(=O)N/N=C/c1cccc2nccnc12 (some centres not stated)	MEX-5 binding -41 (no result: eLon inh)
COc1ccc(-n2c(N)c(C(=O)Nc3c(C)n(C)n(-c4ccccc4)c3=O)c3nc4ccccc4nc32)cc1	none
O=C(Cc1ccc(Br)cc1)N1CCN(c2ccc(F)cc2)CC1	none
CCOc1ccc(CCN2C(=S)N([C@@H](Cc3ccc(O)cc3)CN3CCC[C@@H]3CN3C(=S)NC[C@@H]3Cc3ccc(O)cc3)C[C@@H]2Cc2ccc(O)cc2)cc1	none (no result: MEX-5 binding, GLD-1 RNA inh, MCL1 BIM primary, Bcl-xL primary)
Cc1cc(N=Cc2c(O)n(-c3ccc4c(c3)OCO4)c(=O)c3ccccc23)ccn1	MEX-5 binding -31
O=C(CN(c1ccc(Cl)c(C(F)(F)F)c1)S(=O)(=O)c1ccccc1)N/N=C/c1cccc2c1OCCO2	none
Cc1ccc(CNC(=O)/C(C#N)=C\c2ccc(N(C)C)cc2)cc1	MEX-5 binding -60 (no result: eLon inh)
CCCCC(=O)Nc1ccc(Cl)cn1	none
O=C(COC(=O)c1cnccn1)c1ccc2c(c1)CCCC2	none
O=C(N/N=C/c1cc(Br)cc(Br)c1O)c1ccncc1	GLD-1 RNA inh 31, MCL1 BIM primary 45, Bcl-xL primary 33 (no result: eLon inh)
COc1ccccc1CN(C(=O)CCl)C(C(=O)NC1CCCCC1)c1ccncc1 (configuration not stated)	eLon inh 25, Bcl-xL primary 30 (no result: MEX-5 binding)
CSc1sc(-c2n[nH]c(=S)n2C)c2c1C=CCC2	none
O=C(c1ccco1)[C@@H]1[C@@H]2C(=O)N(c3ccc(F)cc3)C(=O)[C@@H]2[C@H]2C=Cc3ccccc3N21	Bcl-xL primary 33 (no result: MEX-5 binding)
C=CCn1c(=O)/c(=C/c2ccc(C)o2)s/c1=C(/C#N)C(=O)c1ccccc1	MEX-5 binding -27
CC1CCCC(C)N1CCNC(=O)CCc1nnc2n(Cc3ccccc3)c(=O)c3ccccc3n12 (configuration not stated)	none
Cc1c(-c2ccccc2)[n+](=O)c(-c2ccco2)c(C)n1[O-]	none
CCN1/C(=C2/SC(=S)N(NC(C)=O)C2=O)Sc2ccccc21	MEX-5 binding -46.3 (no result: GLD-1 RNA inh, MCL1 BIM primary, Bcl-xL primary)
CCC1c2ccc(C)n2CCN1C(=O)Nc1ccccc1OC (configuration not stated)	GLD-1 RNA inh 50, MCL1 BIM primary 50, Bcl-xL primary 50
COc1ccc(CCN2C(=O)CC(N3CCOCC3)C2=O)cc1 (configuration not stated)	none
CCCc1cc(=O)oc2c(C)c(OC(C)C(=O)NCCN3CCOCC3)ccc12 (configuration not stated)	none
